Source: PubChem BioAssay
NadD inh: inhibitors of S. aureus NadD, primary screen, biochemical, colorimetric, uHTS. 0.78% of 360,000 active. purified NadD enzyme, colorimetric absorbance read-out. Nicotinate-nucleotide adenylyltransferase NadD (Staphylococcus aureus N315). inhibition, % at 20 µM. AID 602399, 2012; in the data active means inhibition above about 26%
H9c2 TAG inh: inhibitors of triacylglycerol accumulation, primary screen, cell-based, uHTS, fluorescence, H9c2 | AID 651582, 2012 | 0.66% of 230,000 active | inhibition, % at 12.5 µM | H9c2 cells, Nile Red lipid (TAG) fluorescence; cells loaded with 200 µM oleic acid;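 active means pattern-corrected inhibition of lipid staining of at least 50% with the nuclear-stain viability signal not falling by more than 50%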;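 further: 0% = DMSO wells and 100% = triacsin C control wells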
aDG glyco up: activators of alpha-DG glycosylation, primary screen, uHTS, Pro5-aDG cells, AlphaScreen; 0.22% of 360,000 active; activation, % at 10 µM; alpha-DG glycosylation AlphaScreen (IIH6); 0% Pro5, 100% B10-LARGE cell signal;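 active means activation of at least 8% versus controls, or a plate z-score of at least 8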;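 further: Pro5 are CHO cells carrying HIG-tagged alpha-DG that lacks glycosylation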
MPTP block: mitochondrial permeability transition pore inhibitors, primary screen, biochemical, isolated mouse mitochondria, absorbance; Ca2+ swelling absorbance, 30 min; inhibition, % at 10 µM; 1.4% of 360,000 active; AID 602449, 2012;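 active means inhibition of 50% or more, scaled per plate between neutral and stimulator controls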;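 further: 0% = DMSO wells given calcium and 100% = 1 mM EGTA wells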
TAG conf: triacylglycerol accumulation inhibitors, retest, confirmation, cell-based, single concentration, Nile Red fluorescence, H9c2; shares compounds with H9c2 TAG inh; H9c2 lipid accumulation; cells loaded with 200 µM oleic acid; inhibition, % at 12.5 µM; 71% of 990 active;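 active means mean inhibition across replicates of 40% or more; inactive means mean inhibition below 40%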;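 further: plate controls were DMSO only wells for no effect and Triacsin C treated wells for full effect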
The depositor's hits bear a star; . = no result shown. An excerpt weighted towards active compounds, which were near 2.7% of everything screened.

SMILES | NadD inh | H9c2 TAG inh | aDG glyco up | MPTP block | TAG conf
COc1cc(/C=N/NC(=O)C(Cc2c[nH]c3ccccc23)NC(=O)OCC(C)C)cc([N+](=O)[O-])c1O (configuration not stated) | 24 | . | 0 | 1 | .
CCCCNC(=O)Nc1ccc(C2SCCS2)cc1 | 3 | 57* | 0 | 27 | -9
CN(C)c1ccc(CN2CCC(C(=O)NC(c3ccc(F)cc3)c3ccc4ccccc4n3)CC2)cc1 (configuration not stated) | -6 | 56* | 2 | 1 | 38
CS(=O)(=O)c1ccc(C(=O)OCC(=O)N2CCOCC2)cc1[N+](=O)[O-] | 5 | 62* | 0 | -1 | 59*
CCOC(=O)[C@]12CCC=C1N(Cc1ccc3c(c1)OCO3)C(=O)[C@H](CC(=O)NCC13CC4CC(CC(C4)C1)C3)C2 | 3 | . | 0 | -2 | .
CC(C)N(CC#CCC(O)(c1ccccc1)C1CCCC1)CCO (configuration not stated) | 7 | . | 0 | -1 | .
CCOC(=O)C1=CCN(S(=O)(=O)c2ccccc2C)C1c1ccc(F)cc1 (configuration not stated) | -11 | . | 0 | 0 | .
COc1ccc(C(=O)Nc2ccc(Cl)cc2C(=O)NCc2ccco2)cc1 | 1 | 61* | 0 | 12 | 73*
O=C(CSc1nnc(CNC(=O)c2c(F)cccc2F)o1)NCc1ccccc1Cl | -4 | 4 | 0 | 0 | .
COc1ccc(/C=C/C(=O)NCC(=O)N/N=C/c2cc(Br)ccc2OC)cc1 | 20 | . | 0 | 1 | .
COc1ccc(CC(N)c2csc(NC(=O)Nc3ccccc3C(C)C)n2)cc1 (configuration not stated) | 8 | 58* | 2 | 4 | 42*
CN(C)CCCNC(=O)C[C@H]1C[C@H](C(=O)N2CCCCC2)[C@@]2(CCc3ccccc3)c3[nH]c4cc(-c5ccco5)ccc4c3CCN2C1=O | 0 | 57* | 0 | 0 | 70*
COc1ccc2[nH]c3c(c2c1)CCN1C(=O)C(CC(=O)NCc2cccc(C(F)(F)F)c2)C[C@H](C(=O)N2CCCCC2)[C@@]31CCc1ccccc1 (some centres not stated) | 18 | 102* | 0 | 0 | 90*
COc1ccc(OC)c(C2CC(c3ccccc3)=NN2C(=S)Nc2ccccc2)c1 (configuration not stated) | 1 | 52* | 0 | 3 | 50*
CC(C)N1CCc2c(sc(NC(=O)c3nc4ccccc4s3)c2C(N)=O)C1 | 9 | 9 | 1 | -1 | .
Cc1ccccc1C(=O)c1cccn1CC(=O)NCc1cccc(Cl)c1 | -1 | . | 0 | 0 | .
COc1cc2nc(NCCCN3CCN(C)CC3)n3nc(-c4ccccc4)nc3c2cc1OC | -11 | 61* | 0 | 0 | 41*
Cc1ccc(-c2nc(NC(=O)c3cc(C(C)(C)C)nn3C)sc2C)cc1Cl | 7 | 68* | 0 | 2 | 86*
CCOc1ccc(CCNC(=O)CCc2nc(-c3ccc(OC)cc3)no2)cc1OCC | -4 | 52* | 0 | 0 | 39
NC(Cc1ccc(F)cc1)c1csc(Nc2ccc(C(F)(F)F)cn2)n1 (configuration not stated) | 2 | 90* | -1 | 1 | 74*
COc1cc2c3c(c1)c(C1=NC(=S)NC1=O)c(O)n3C(C)(C)C=C2C | -2 | 83* | -1 | 7 | 66*
COc1ccc(NS(=O)(=O)c2cc(C)ccc2NC(=O)c2cc(C)oc2C)cc1 | -6 | 62* | 0 | 1 | 79*
Cc1ccc(C(=O)CC2(O)C(=O)N(CCc3ccccc3)c3ccc(Br)cc32)o1 (configuration not stated) | -3 | 51* | 2 | 1 | 24
CCCc1ccc(C(O)c2ncc(-c3ccc(OC)cc3)[nH]2)cc1 (configuration not stated) | -7 | -16 | 0 | 1 | .
COc1ccc(-c2cn(CCC(=O)NCc3ccc(C)cc3)c(CCN)n2)cc1 | -3 | . | 0 | 2 | .
SMILES | NadD inh | H9c2 TAG inh | aDG glyco up | MPTP block | TAG conf
COc1cccc(OCc2cc(C(=O)NCc3ccccn3)no2)c1 | -3 | . | 0 | -1 | .
CCCCOc1ccc(CSC2=NCCN2)cc1[N+](=O)[O-] | -1 | 56* | 0 | -3 | 69*
CCN1C(=O)[C@H]2[C@@H](c3ccc(-c4ccccc4)c(OC)c3)N[C@@](CC(C)C)(C(=O)OC)[C@H]2C1=O | -2 | 57* | 0 | 0 | 40*
CCN(CC)CCNc1nc2nonc2nc1NCCN(CC)CC | -6 | 13 | 0 | -1 | .
CCN(CC)S(=O)(=O)c1ccc(=O)n(CC(=O)N2CCCc3cc(C)ccc32)c1 | 2 | -7 | 0 | -2 | .
COc1cc(-c2nc3c(c(C)nn3-c3ccccc3)c3cc(OC)c(OC)cc23)ccc1O | -6 | 62* | 1 | -2 | 58*
CC1(c2ccccc2)O[C@@H]2C[C@H]3[C@@H]4CCC5=CC(=O)C=C[C@]5(C)[C@@]4(F)[C@@H](O)C[C@]3(C)[C@]2(C(=O)CO)O1 (some centres not stated) | -8 | 53* | 0 | 2 | 55*
O=C(NCCc1ccc(F)cc1)C1CCN(C(=O)Nc2ccccc2)CC1 | 2 | 21 | 0 | -1 | .
CCOC(=O)CSc1cccc2cccnc12 | -6 | 96* | 0 | -5 | 41*
Cc1cc(C)n2nc(SCC(=O)c3ccccc3)nc2n1 | 8 | . | 0 | 0 | .
Cc1c(C(=O)OCC(C)C)[nH]c2c1C(=O)CC(c1cccs1)C2 (configuration not stated) | 1 | 64* | 0 | 3 | 50*
OCCCn1c(C2CCCN2c2nc(-c3ccc(F)cc3)cs2)nc2cc(C(F)(F)F)ccc21 (configuration not stated) | 10 | 60* | 1 | -1 | 57*
CCC(=O)N=c1ccn(C2=Nc3ccccc3NC2=C(C#N)C#N)cc1 | -5 | -2 | 0 | 0 | .
